Assay results reported in PubChem BioAssay (NCI).
This is part of a sample that, as a whole, favours compounds with a hit. Of some 83,000 tested, about 20% had one in any assay.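 Assay: single dose, 48 h. Readout: percent growth (0 = no net growth; negative = cell death). Active: <10.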 A number with no mark means an inactive call. Activity calls are given as the source filed them.

Each compound was assayed on HCT-15 colon (assay: NCI-60 one-dose screen, 48 h (100 = growth as untreated, 0 = no growth, -100 = all killed)). Settings: 10 µM unless noted.

SMILES | growth
Cc1ccc(-c2nn(-c3ccccc3)cc2/C=C/C(=O)c2ccc(NC(=O)CCCCCCC(=O)NO)cc2)cc1 | 68%
CC(C)(C)c1ccc(C(=O)Nc2sc3c(c2C(N)=O)CCC(O)C3)cc1 (centres undefined) | 6.55% (active)
O=C(Nc1ccc2c(ccn2Cc2ccccn2)c1)c1ccnnc1 | 111%
CC(C)(C)c1ccc(C(=O)Nc2sc3c(c2C(N)=O)CC/C(=N\O)C3)cc1 | 10.4%
NC(N)=Nc1ccc(Oc2cccc(Nc3ccc(Cl)cc3)c2)cn1 | -48.7% (active)
CCc1cccc(NC(=O)CNc2cc(S(=O)(=O)N(C)C)cc(C)c2C)c1 | 106%
COc1ccc(N2C(=O)c3cc(Cl)ccc3NC2SCc2ccccc2)cc1 (centres undefined) | 82%
O=C(CN1CCN(c2cc(=O)n(-c3ccccc3)c3ccccc23)CC1)Nc1nc(-c2ccc(Cl)cc2)cs1 | 39.7%
COc1ccc(C2c3sc4c(C)cccc4c3Oc3nc(CC(=O)Nc4ccccc4)[nH]c(=O)c32)cc1 (centres undefined) | 51.9%
O=C(/C=C/c1ccc(F)cc1)c1ccc(O)cc1 | 73.5%
Cn1ccnc1C(=O)/C=C/c1ccc(NC(=O)c2c(F)c(F)c(F)c(F)c2F)cc1 | 85.9%
Nc1cc(-c2c[nH]c3ccc(Br)cc23)nc2cc(-c3c[nH]c4ccc(Br)cc34)nn12 | 2.64% (active)
C#CCC#CCN1CCC[C@H]1C(=O)NCC(=O)OC | 102%
COc1cc(/C=C/C(=O)c2ccc(NC(=O)CSc3nnc(-c4ccc(-c5nc6ccc(Cl)cc6[nH]5)cc4)o3)cc2)cc(OC)c1OC | 53.7%
Oc1cccc2ccc(-c3nnc(SCc4ccc(O)c5ncccc45)o3)nc12 | 8.78% (active)
NS(=O)(=O)c1ccc(Nc2nc(SCc3ccccc3)nc3ccccc23)cc1 | 39.1%
O=C1[C@@H]2Cc3c([nH]c4ccccc34)[C@H](c3c(Cl)cccc3Cl)N2C(=O)CN1C1CCN(CC2CCCCC2)CC1 | 7% (active)
NS(=O)(=O)c1ccc(Nc2nc(N/N=C/c3c[nH]c4ccccc34)nc(Nc3ccccc3)n2)cc1 | 75.5%
N#Cc1c(-c2cccs2)cc(-c2cnccn2)nc1SCC(=O)Nc1ccc(Br)cc1 | 82.9%
COc1ccc(Cn2cc3c(c2-c2cc(OC)c(OC)c(OC)c2)CCc2c(CN4CCOCC4)noc2-3)cc1 | 15.3%
C=CCn1c(SCC(=O)Nc2ccc(C(=O)/C=C/c3ccc(C)cc3)cc2)nnc1-c1c[nH]c2ccccc12 | 71.5%
COc1ccccc1C(=O)Nc1cccc2c1C(=O)C(=O)C=C2 | 93.6%
COc1cc(-c2nn(C(C)(C)C)cc2-c2ccnc(NCCCNS(=O)(=O)c3ccc(Cl)cc3)n2)ccc1Cl | 51.5%
CCc1cccc2c3c(sc12)C(c1ccc(Cl)cc1)C(C#N)=C(/N=C/c1ccc(Cl)cc1)O3 (centres undefined) | 25%
C=C(C=O)[C@@H]1CC[C@]2(COC(C)=O)CC[C@]3(C)C(CC[C@@H]4[C@@]5(C)CC[C@H](OC(C)=O)C(C)(C)[C@@H]5CC[C@]43C)[C@@H]12 (some centres undefined) | -42.7% (active)
COc1ccccc1N1CCN(C2=CC(=O)C(C)=C(C)C2=O)CC1 | 100%

The compounds below were run on HT29 colon in the same assay as above. Settings: 10 µM unless noted.

SMILES | growth
CN1CCN(Cc2ccc(NC(=O)c3cncc(C#Cc4cnc5ccc(N6CCN(C)CC6)nn45)c3)cc2C(F)(F)F)CC1 | -41.6% (active)
O=C(O)c1cn(C2CC2)c2cc(N3CCN(C(=O)CN4C(=O)CSC4=O)CC3)c(F)cc2c1=O | 112%
NC/C(=C/F)COc1ccc2nc(NCc3cccnc3)oc2c1 | 112%
C=C(C)[C@@H]1CC[C@]2(C(=O)NCCCCCN(CCC#N)CCC#N)CC[C@]3(C)[C@H](CC[C@@H]4[C@@]5(C)CCC(=O)C(C)(C)[C@@H]5CC[C@]43C)[C@@H]12 | 108%
CCCCNNC(=O)c1ccc(-c2cccc(F)c2F)cc1 | 10.6%
C#Cc1ccc(C(=O)NCc2ccc(/C=C/C(=O)c3nccn3C)cc2)cc1 | 8.87% (active)
COc1ccc(/C(N)=N/C(N)=N/c2nc3ccccc3s2)cc1 | 104%
O=C(CN1CCN(c2cc(=O)[nH]c3ccc(F)cc23)CC1)Nc1ccc(Cl)cc1 | 100%
Cc1ccc(-n2cc(/C=C/C(=O)c3ccc(O)cc3)c(-c3ccc(S(C)(=O)=O)cc3)n2)cc1 | 28.6%
O=S(=O)(NCCCNc1nccc(-c2[nH]c(-c3ccccc3)nc2-c2ccc(Cl)c(O)c2)n1)c1cccc(F)c1 | 61.7%
Cc1cc(-c2ccc(Cl)cc2)n(Cc2nnc(SCC(=O)Nc3ccc(S(N)(=O)=O)cc3)n2C2CCCCC2)n1 | 108%
Oc1cccc2ccc(-c3nnc(SCc4ccc(O)c5ncccc45)n3-c3ccccc3)nc12 | 81.3%
Cc1ccc(-c2nn(-c3ccccc3)cc2/C=C/C(=O)c2ccc(NC(=O)CCCCCCC(=O)NO)cc2)cc1 | 61.4%
CC(C)(C)c1ccc(C(=O)Nc2sc3c(c2C(N)=O)CCC(O)C3)cc1 (centres undefined) | 2.76% (active)
O=C(Nc1ccc2c(ccn2Cc2ccccn2)c1)c1ccnnc1 | 103%
CC(C)(C)c1ccc(C(=O)Nc2sc3c(c2C(N)=O)CC/C(=N\O)C3)cc1 | 5.87% (active)
NC(N)=Nc1ccc(Oc2cccc(Nc3ccc(Cl)cc3)c2)cn1 | 4.94% (active)
CCc1cccc(NC(=O)CNc2cc(S(=O)(=O)N(C)C)cc(C)c2C)c1 | 104%
COc1ccc(N2C(=O)c3cc(Cl)ccc3NC2SCc2ccccc2)cc1 (centres undefined) | 84.1%

SMILES | growth
O=C(CN1CCN(c2cc(=O)n(-c3ccccc3)c3ccccc23)CC1)Nc1nc(-c2ccc(Cl)cc2)cs1 | 63.8%
COc1ccc(C2c3sc4c(C)cccc4c3Oc3nc(CC(=O)Nc4ccccc4)[nH]c(=O)c32)cc1 (centres undefined) | 94.1%
O=C(/C=C/c1ccc(F)cc1)c1ccc(O)cc1 | 93.2%
Cn1ccnc1C(=O)/C=C/c1ccc(NC(=O)c2c(F)c(F)c(F)c(F)c2F)cc1 | 112%
Nc1cc(-c2c[nH]c3ccc(Br)cc23)nc2cc(-c3c[nH]c4ccc(Br)cc34)nn12 | -33.8% (active)
C#CCC#CCN1CCC[C@H]1C(=O)NCC(=O)OC | 104%
COc1cc(/C=C/C(=O)c2ccc(NC(=O)CSc3nnc(-c4ccc(-c5nc6ccc(Cl)cc6[nH]5)cc4)o3)cc2)cc(OC)c1OC | 106%
Oc1cccc2ccc(-c3nnc(SCc4ccc(O)c5ncccc45)o3)nc12 | 56.8%
NS(=O)(=O)c1ccc(Nc2nc(SCc3ccccc3)nc3ccccc23)cc1 | 41%
O=C1[C@@H]2Cc3c([nH]c4ccccc34)[C@H](c3c(Cl)cccc3Cl)N2C(=O)CN1C1CCN(CC2CCCCC2)CC1 | 5.63% (active)
NS(=O)(=O)c1ccc(Nc2nc(N/N=C/c3c[nH]c4ccccc34)nc(Nc3ccccc3)n2)cc1 | 31.6%
N#Cc1c(-c2cccs2)cc(-c2cnccn2)nc1SCC(=O)Nc1ccc(Br)cc1 | 90.9%
COc1ccc(Cn2cc3c(c2-c2cc(OC)c(OC)c(OC)c2)CCc2c(CN4CCOCC4)noc2-3)cc1 | 11.7%
C=CCn1c(SCC(=O)Nc2ccc(C(=O)/C=C/c3ccc(C)cc3)cc2)nnc1-c1c[nH]c2ccccc12 | 101%
COc1ccccc1C(=O)Nc1cccc2c1C(=O)C(=O)C=C2 | 62.5%
COc1cc(-c2nn(C(C)(C)C)cc2-c2ccnc(NCCCNS(=O)(=O)c3ccc(Cl)cc3)n2)ccc1Cl | 49.4%
CCc1cccc2c3c(sc12)C(c1ccc(Cl)cc1)C(C#N)=C(/N=C/c1ccc(Cl)cc1)O3 (centres undefined) | 7.88% (active)
C=C(C=O)[C@@H]1CC[C@]2(COC(C)=O)CC[C@]3(C)C(CC[C@@H]4[C@@]5(C)CC[C@H](OC(C)=O)C(C)(C)[C@@H]5CC[C@]43C)[C@@H]12 (some centres undefined) | 4.87% (active)
COc1ccccc1N1CCN(C2=CC(=O)C(C)=C(C)C2=O)CC1 | 104%
